According to PubChem BioAssay:
Values joined by “and” are separate entries in the source; they are usually repeats but may differ in a detail not shown here. Equal entries are not always repeated. Active and inactive are the calls of the source. Unless noted, no rule for the calls is given here.

How the values were obtained:
[1] = compounds altering circadian rhythm period length – cell-based, LOPAC library, luminescence reporter (AID 2774); details: circadian reporter cells, at 7 µM, actives lie on both sides;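 also: values are relative to mean of DMSO wells on each plate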
[2] = P. berghei load reduction in hepatocytes – cell-based, HepG2, luciferase luminescence, HepG2 viability, primary screen (AID 624349; in the data active = parasite load remaining mostly below about 12%, no sharp cut-off; inactive = mostly above about 10%;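 also: 100% = mean of DMSO negative control wells on the same plate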); details: P. berghei liver stage in HepG2, luciferase luminescence, concentration not given here; parasite load remaining: stronger effect = lower value; viability: measured here: HepG2 viability without parasites
[3] = test system: Hepatitis C virus NS3 helicase; assay: blockers of NS3h binding to ssDNA – biochemical, fluorescence polarization, LOPAC1280 library, primary screen (AID 687035; in the data active = inhibition above about 37%); details: Purified HCV NS3 helicase, Cy5-dT15 ssDNA binding fluorescence polarization; stronger effect = higher value; concentration not given here
[4] = compounds altering Cy5-DNA-NS3h complex signal – biochemical, LOPAC1280, artefact control for HCV NS3 helicase inhibitor project (AID 687037); details: Cy5-DNA-NS3h complex fluorescence interference counterscreen
[5] = EMT-state selective cytotoxicity in co-culture – imaging, PC-3E GFP, TEM4-18 mCherry, primary screen (AID 1345086;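 active = compounds killing one labelled cell type while sparing the other, by normalised counts and ratio limits, not self-fluorescent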;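 as to all read-outs here: cells exposed to compound for 72 h before imaging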;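 as to red/green cell ratio (normalised): normalised mesenchymal count divided by normalised epithelial count so high means epithelial killing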); details: PC-3E GFP / TEM4-18 mCherry co-culture, imaging cell counts, at 1 µM; for red/green cell ratio (normalised): actives lie on both sides
[6] = test system: Aerobactin synthetase IucA (Klebsiella pneumoniae, hypervirulent); assay: biochemical IucA inhibition screen of LOPAC library by absorbance (AID 1346212); details: IucA enzyme assay, absorbance (OD) readout; stronger effect = lower value;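 tested at 8 µM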;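 also: 100% = no compound wells and 0% = no enzyme wells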
[7] = viability loss with induced miR-34 in A549 – imaging, A549 dox-inducible miR-34, nuclei and caspase counts, primary screen (AID 1347080;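 active = compounds whose cell count with miR-34 switched on is under 0.7 times the count with it off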); details: A549 miR-34 inducible, Hoechst nuclei count, 48 h
[8] = blockers of cellular phospholipid synthesis – cell-based, LOPAC library, screen 4, primary screen (AID 1347384); details: animal cells, phospholipid biosynthesis inhibition screen; at 10 µM
[9] = galactose survival enhancers in mitochondrial complex I cybrids – cell-based, galactose medium, ATP luminescence, primary screen (AID 1645843;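 active = z-score of at least 1.8 in each of two replicates, scored against plate mean and spread of sample wells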;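 also: positive z means more ATP and so rescue of galactose-driven cybrid death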); details: complex I mutant cybrid cells, 72 h, stronger effect = higher value
[10] = MELAS cybrid and Rieske KO viability enhancers – cell-based, MELAS cybrids, Rieske KO mouse fibroblasts, CellTiter-Glo, primary screen (AID 1508586;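 active = mean z-score across replicates of 1.96 or higher in either the MELAS or the Rieske mutant cell line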;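 also: z relative to plate mean and SD of compound and empty wells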); details: low glucose
[11] = test system: Aerobactin synthetase IucA (Klebsiella pneumoniae hvKP1); assay: IucA enzyme inhibition, primary screen, biochemical, Spectrum library (AID 1346200); details: malachite green pyrophosphate, A620, at 8 µM, stronger effect = lower value;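 also: 100% = wells without compound and 0% = wells lacking enzyme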
[12] = biological target: Mitogen-activated protein kinase 7 (Homo sapiens) (UniProt Q13164); assay: Gal4-ERK5 driven luciferase induction – cell-based, HTS, primary screen (AID 1508626;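 active = luciferase signal above three times the same-plate solvent-only control wells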;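 also: luciferase driven by Gal4-ERK5 fusion binding five Gal4 sites before minimal TATA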); details: HeLa Gal4-ERK5 transactivation, 18 h, at 5 µM, stronger effect = higher value
[13] = measured here: epithelial PC-3E GFP cell survival
[14] = measured here: mesenchymal TEM4-18 mCherry cell survival
[15] = measured here: relative caspase fold change +Dox/-Dox
[16] = measured here: total cells with miR-34 induction, stronger effect = lower value
[17] = measured here: total cells without miR-34 induction
[18] = MELAS cybrid survival, CellTiter-Glo 48 h, stronger effect = higher value
[19] = Rieske KO mouse fibroblast survival, CellTiter-Glo 72 h

Sequence of Mitogen-activated protein kinase 7 (Homo sapiens) (Q13164 whole entry, looked up, the tested form may be a part): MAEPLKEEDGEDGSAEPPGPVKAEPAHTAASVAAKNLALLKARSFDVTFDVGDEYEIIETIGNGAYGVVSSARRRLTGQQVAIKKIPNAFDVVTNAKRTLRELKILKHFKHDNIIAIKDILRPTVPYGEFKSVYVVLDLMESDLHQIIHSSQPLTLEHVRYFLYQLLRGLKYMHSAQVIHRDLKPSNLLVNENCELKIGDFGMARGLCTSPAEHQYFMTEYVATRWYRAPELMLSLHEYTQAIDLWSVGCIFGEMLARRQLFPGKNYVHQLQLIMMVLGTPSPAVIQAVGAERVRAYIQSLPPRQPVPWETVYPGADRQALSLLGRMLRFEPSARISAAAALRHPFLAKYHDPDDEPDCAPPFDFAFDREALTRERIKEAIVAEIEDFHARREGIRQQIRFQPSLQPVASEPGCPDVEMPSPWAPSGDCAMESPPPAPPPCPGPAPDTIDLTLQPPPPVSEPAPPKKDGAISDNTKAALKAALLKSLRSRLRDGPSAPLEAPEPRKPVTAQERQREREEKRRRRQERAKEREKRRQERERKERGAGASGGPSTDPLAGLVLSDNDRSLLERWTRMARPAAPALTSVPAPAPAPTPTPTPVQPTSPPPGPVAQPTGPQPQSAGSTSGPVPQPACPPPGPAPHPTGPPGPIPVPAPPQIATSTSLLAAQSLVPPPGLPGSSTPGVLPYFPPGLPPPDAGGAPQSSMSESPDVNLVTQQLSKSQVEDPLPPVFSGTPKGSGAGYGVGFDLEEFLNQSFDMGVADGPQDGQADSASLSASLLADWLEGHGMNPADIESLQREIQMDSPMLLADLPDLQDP

For `C[N+]1(C)C2CCC1CC(OC(=O)C(CO)c1ccccc1)C2` (stereo not given), the period change [1] was 0.05 hour (inactive) and -0.075 hour (inactive), the parasite load remaining [2] was 37.4% (inactive) and the viability [2] was 106%. For the same compound, the inhibition [3] was -4% (inactive) and -3% (inactive), the fluorescence ratio (interference) [4] was 1 (inactive) and the red/green cell ratio (normalised) [5] was 1.05 (inactive). For the same compound, the normalised cell number [5, 13] was 0.95, the normalised cell number [5, 14] was 1 and the remaining activity [6] was 112% (inactive). The fold change ([7]; stronger effect = lower value) was 1.08 (inactive) and 0.98 (inactive) and 0.858 (inactive), the fold change [7, 15] was 1.57 and 0.863 and 5.64 and the cell count [7, 16] was 9760 and 10000 and 10600. For the same compound, the cell count [7, 17] was 9050 and 10200 and 12400, the outcome [8] was “inactive” and the z-score [9] was 0.49 (inactive) and 0.65 (inactive).

For `CS(=N)(=O)CC[C@H](N)C(=O)O` (stereo not given in full), the period change [1] was -0.08 h (inactive), the parasite load remaining [2] was 18.6% (inactive) and 51.3% (inactive) and the viability [2] was 102% and 77.3%. For the same compound, the inhibition [3] was -3% (inactive), the fluorescence ratio (interference) [4] was 1 (inactive) and the red/green cell ratio (normalised) [5] was 0.94 (inactive). For the same compound, the normalised cell number [5, 13] was 1.08, the normalised cell number [5, 14] was 1.02 and the remaining activity [6] was 115% (inactive). The fold change ([7]; stronger effect = lower value) was 1.04 (inactive) and 0.811 (inactive), the fold change [7, 15] was 0.701 and 1.11 and the cell count [7, 16] was 10400 and 8780. The cell count [7, 17] was 9920 and 10800, the outcome [8] was “inactive” and the z-score [9] was 0.45 (inactive).

With `C[C@H](N)[C@H](O)c1ccccc1` the parasite load remaining [2] was 65.1% (inactive) and 27.2% (inactive), the viability [2] was 97.7% and 73% and the red/green cell ratio (normalised) [5] was 1.19 (inactive). The normalised cell number [5, 13] was 0.91, the normalised cell number [5, 14] was 1.08 and the fold change ([7]; stronger effect = lower value) was 0.856 (inactive) and 0.884 (inactive). For the same compound, the fold change [7, 15] was 0.745 and 1.02, the cell count [7, 16] was 11600 and 9670 and the cell count [7, 17] was 13500 and 10900. For the same compound, the z-score [10, 18] was -0.606 (inactive), the z-score [10, 19] was -1.57 and the z-score [9] was -0.235 (inactive).

With `C=C(C)C1Cc2c(ccc3c(=O)c4c(oc23)COc2cc(OC)c(OC)cc2-4)O1` (stereo not given) the red/green cell ratio (normalised) [5] was 0.91 (inactive), the normalised cell number [5, 13] was 0.94 and the normalised cell number [5, 14] was 0.86. For the same compound, the activity remaining [11] was 126% (inactive) and the luciferase signal [12] was 56 AU (inactive).

In the case of `COC1=CC(=O)OC(/C=C/c2ccccc2)C1` (stereo not given), the red/green cell ratio (normalised) [5] is reported as 0.84 (inactive), the normalised cell number [5, 13] is reported as 0.94 and the normalised cell number [5, 14] is reported as 0.79. The fold change ([7]; stronger effect = lower value) was 0.833 (inactive), the fold change [7, 15] was 1.16 and the cell count [7, 16] was 4840. The cell count [7, 17] was 5810.

For `O=C(O)Cc1cnc[nH]1`, the period change [1] was 0.01 h (inactive), the inhibition [3] was -1% (inactive) and the fluorescence ratio (interference) [4] was 1 (inactive). For the same compound, the red/green cell ratio (normalised) ([5]; counts scaled to control wells, 1 = unselective) was 0.87 (inactive), the normalised cell number [5, 13] was 1.11 and the normalised cell number [5, 14] was 0.97. For the same compound, the remaining activity [6] was 121% (inactive), the fold change ([7]; stronger effect = lower value) was 0.943 (inactive) and the fold change [7, 15] was 1.63. For the same compound, the cell count [7, 16] was 10100, the cell count [7, 17] was 10700 and the outcome [8] was “inactive”. The z-score [9] was -0.12 (inactive).

For `O=c1[nH]c(=O)n(Cl)c(=O)n1Cl`, the red/green cell ratio (normalised) [5] was 1.21 (inactive), the normalised cell number [5, 13] was 0.87 and the normalised cell number [5, 14] was 1.05. For the same compound, the fold change ([7]; stronger effect = lower value) was 0.959 (inactive), the fold change [7, 15] was 0.94 and the cell count [7, 16] was 8550. For the same compound, the cell count [7, 17] was 8920.

With `C=C(C)C1CNC(C(=O)O)C1CC(=O)O` (stereo not given) the parasite load remaining [2] was 103% (inactive), the viability [2] was 86.2% and the red/green cell ratio (normalised) [5] was 0.79 (inactive). For the same compound, the normalised cell number [5, 13] was 0.92, the normalised cell number [5, 14] was 0.73 and the activity remaining [11] was 96.1% (inactive).

In the case of `COc1cc2c3cc1Oc1c(OC)c(OC)cc4c1[C@@H](Cc1cccc(c1)Oc1ccc(c(O)c1)C[C@@H]3N(C)CC2)N(C)CC4`, the parasite load remaining [2] is reported as 114% (inactive), the viability [2] is reported as 67.7% and the red/green cell ratio (normalised) [5] is reported as 1.03 (inactive). The normalised cell number [5, 13] was 0.83, the normalised cell number [5, 14] was 0.86 and the activity remaining [11] was 112% (inactive).

For `CC[C@H]1C2CC3[C@@H]4N(C)c5ccccc5[C@]45C[C@@H](C2C5O)N3[C@@H]1O` (stereo not given in full), the parasite load remaining [2] was 88.5% (inactive), the viability [2] was 73.8% and the red/green cell ratio (normalised) [5] was 1.03 (inactive). The normalised cell number [5, 13] was 0.98, the normalised cell number [5, 14] was 1.01 and the activity remaining [11] was 112% (inactive).

For `CC(=O)O[C@H]1CC[C@@]2(C)C(=CCC3C2CC[C@]2(C)C(=O)CCC32)C1` (stereo not given in full), the parasite load remaining [2] was 162% (inactive), the viability [2] was 84.8% and the red/green cell ratio (normalised) [5] was 0.81 (inactive). The normalised cell number [5, 13] was 1.28, the normalised cell number [5, 14] was 1.04 and the activity remaining [11] was 103% (inactive).

For `CC1=C2CCC3C(CC[C@]4(C)C(=O)CCC34)[C@@]2(C)CCC1=O` (stereo not given in full), the parasite load remaining [2] was 48.4% (inactive), the viability [2] was 85.7% and the red/green cell ratio (normalised) [5] was 0.88 (inactive). For the same compound, the normalised cell number [5, 13] was 1.27, the normalised cell number [5, 14] was 1.12 and the activity remaining [11] was 104% (inactive).

With `C[C@H]1O[C@H](OC2[C@@H](O)[C@@H](O)C(O)[C@H](O)[C@H]2O)[C@@H](N)C[C@@H]1N=C(N)C(=O)O` (stereo not given in full) the parasite load remaining [2] was 61.4% (inactive), the viability [2] was 141% and the red/green cell ratio (normalised) [5] was 1.07 (inactive). The normalised cell number [5, 13] was 1, the normalised cell number [5, 14] was 1.07 and the fold change ([7]; stronger effect = lower value) was 0.847 (inactive). For the same compound, the fold change [7, 15] was 1.18, the cell count [7, 16] was 8950 and the cell count [7, 17] was 10600. The z-score [10, 18] was -0.576 (inactive), the z-score [10, 19] was -0.393 and the luciferase signal [12] was 128 AU (inactive). The z-score [9] was 0.075 (inactive).

In the case of `CC(C)(N)Cc1ccccc1`, the parasite load remaining [2] is reported as 7.56% (inactive), the viability [2] is reported as 113% and the red/green cell ratio (normalised) [5] is reported as 0.91 (inactive). The normalised cell number [5, 13] was 1.06, the normalised cell number [5, 14] was 0.97 and the fold change ([7]; stronger effect = lower value) was 0.89 (inactive). It also gave a fold change [7, 15] of 4.46, a cell count [7, 16] of 11900 and a cell count [7, 17] of 13300. For the same compound, the z-score [10, 18] was -0.229 (inactive), the z-score [10, 19] was -0.552 and the luciferase signal [12] was 64 AU (inactive).

In the case of `CC1=CC(=O)c2c(O)cccc2C1=O`, the red/green cell ratio (normalised) [5] is reported as 0.13 (inactive), the normalised cell number [5, 13] is reported as 0.08 and the normalised cell number [5, 14] is reported as 0.01. For the same compound, the activity remaining [11] was 112% (inactive) and the luciferase signal [12] was 276 AU (active).

With `COc1cc2c(cc1O)CC1c3c(cc(O)c(OC)c3-2)CCN1C` (stereo not given) the parasite load remaining [2] was 73.5% (inactive), the viability [2] was 80.3% and the red/green cell ratio (normalised) [5] was 0.97 (inactive). The normalised cell number [5, 13] was 1.11, the normalised cell number [5, 14] was 1.07 and the activity remaining [11] was 119% (inactive).
